Our source for the Potency and max response values is PubChem BioAssay (Tox21).

SMILES strings stand for the structures. Unmarked numbers belong to inactive results. Records with an inconclusive call do not appear. The source made the active and inactive calls. Calls come from the whole dose curve; as a rule, active = well fitted curve in the direction sought with a large enough effect in the repeat runs; inconclusive = weak or mixed curves; inactive = no such curve, though single readings can be large; an effect the other way counts as inactive or inconclusive.

Assay [1] in a line: qHTS RealTime-Glo MT Cell Viability Assay in HEK293 cells - 16 hour (AID 1224872). Note: nearly all actives have a fitted effect of over 50% in size. Note: potency is the fitted concentration of half-maximal effect. In short, it runs like this:
(§1)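 Cells + reagent dispensed (600 cells/well, HEK293) → 5 h at 37 C/5% CO2 → 23 nL compound in DMSO pinned → 40 h at 37 C → luminescence read at 0, 8, 16, 24, 32, 40 h.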
For orientation: Quantitative high-throughput screening tests each substance at several concentrations.

Assay [2] is described as follows: qHTS RealTime-Glo MT Cell Viability Assay in HepG2 cells - 8 hour (AID 1224873). Note: nearly all actives have a fitted effect of over 55% in size. Note: potency is the fitted concentration of half-maximal effect. The gist of the method: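 Real-time viability: cells seeded at 600 per well together with NanoLuc and cell-permeant prosubstrate, compounds added after 5 h incubation. Luminescence tracked at 0, 8, 16, 24, 32 and 40 h of exposure.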
The nature of assay [3]: qHTS RealTime-Glo MT Cell Viability Assay in HEK293 cells - 40 hour (AID 1224874). For max response: % is set by controls: 0 for no effect and ±100 for the full control effect. Note: nearly all actives have a fitted effect of over 50% in size. Note: potency is the fitted concentration of half-maximal effect. To be noted: RealTime-Glo luminescence; max response: hits give low values. In short, it runs like this:
(§2)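 Nonlytic bioluminescent viability monitoring. HEK293 at 600 cells/well with reagent; 5 h settle; compound transfer by pintool; plates held at 37 C and read at set time points.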

Assay [4] in a line: A CellTox Green Cytotoxicity Assay to monitor cytotoxicity in HEK293 cells - 24 hour (AID 1224875). Note: nearly all actives have a fitted effect of over 45% in size. Note: potency is the fitted concentration of half-maximal effect. In short, it runs like this: (§3)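 Cytotoxicity was tracked continuously in HEK293 cells by a DNA-binding dye excluded from viable cells. Compounds were transferred in DMSO 5 h after seeding; fluorescence was recorded at intervals up to 40 h.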
A short description of assay [5]: A CellTox Green Cytotoxicity Assay to monitor cytotoxicity in HepG2 cells - 16 hour (AID 1224876). Note: nearly all actives have a fitted effect of over 45% in size. Note: potency is the fitted concentration of half-maximal effect. In short, it runs like this:
(§4)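 Real-time, homogeneous cytotoxicity readout: dead-cell DNA staining by CellTox Green in HepG2 monolayers, fluorescence measured at timed intervals up to 40 h of continuous compound exposure.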

The nature of assay [6]: qHTS RealTime-Glo MT Cell Viability Assay in HepG2 cells - 32 hour (AID 1224877). Note: nearly all actives have a fitted effect of over 55% in size. Note: potency is the fitted concentration of half-maximal effect. In short, it runs like this:
(§5)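 Real-time, nonlytic viability: 600 HepG2 cells/well mixed with NanoLuc enzyme plus prosubstrate; 5 h settle, compound (DMSO) added by pintool; luminescence monitored over 40 h at 37 C.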

A short description of assay [7]: A CellTox Green Cytotoxicity Assay to monitor cytotoxicity in HepG2 cells - 24 hour (AID 1224878). For Cytotoxicity: % is set by controls: 0 for no effect and ±100 for the full control effect. Note: nearly all actives have a fitted effect of over 45% in size. Note: potency is the fitted concentration of half-maximal effect. The gist of the method: as §4
Assay [8] is described as follows: A CellTox Green Cytotoxicity Assay to monitor cytotoxicity in HepG2 cells - 40 hour (AID 1224879). Note: nearly all actives have a fitted effect of over 40% in size. Note: potency is the fitted concentration of half-maximal effect. The gist of the method:
as §4

A short description of assay [9]: qHTS RealTime-Glo MT Cell Viability Assay in HEK293 cells - 0 hour (AID 1224880). Note: top concentration of the series differs between compounds; % is set by controls: 0 for no effect and ±100 for the full control effect; nearly all actives have a fitted effect of over 45% in size. The gist of the method: as §2
A short description of assay [10]: A CellTox Green Cytotoxicity Assay to monitor cytotoxicity in HepG2 cells - 0 hour (AID 1224882). Note: % is set by controls: 0 for no effect and ±100 for the full control effect; nearly all actives have a fitted effect of over 35% in size. In short, it runs like this:
as §4

A short description of assay [11]: A CellTox Green Cytotoxicity Assay to monitor cytotoxicity in HepG2 cells - 32 hour (AID 1224883). Note: potency is the fitted concentration of half-maximal effect; nearly all actives have a fitted effect of over 50% in size. In short, it runs like this:
as §4

A short description of assay [12]: A CellTox Green Cytotoxicity Assay to monitor cytotoxicity in HEK293 cells - 8 hour (AID 1224884). Note: nearly all actives have a fitted effect of over 35% in size. Note: potency is the fitted concentration of half-maximal effect. In short, it runs like this:
as §3

Assay [13] can be described thus: qHTS RealTime-Glo MT Cell Viability Assay in HEK293 cells - 24 hour (AID 1224886). Note: nearly all actives have a fitted effect of over 50% in size. Note: potency is the fitted concentration of half-maximal effect. The gist of the method:
as §1

Assay [14] is described as follows: qHTS RealTime-Glo MT Cell Viability Assay in HEK293 cells - 8 hour (AID 1224887). Note: nearly all actives have a fitted effect of over 50% in size. Note: potency is the fitted concentration of half-maximal effect. In short, it runs like this:
as §2

Assay [15] can be described thus: A CellTox Green Cytotoxicity Assay to monitor cytotoxicity in HEK293 cells - 16 hour (AID 1224888). Note: nearly all actives have a fitted effect of over 35% in size. Note: potency is the fitted concentration of half-maximal effect. In short, it runs like this:
as §3

The nature of assay [16]: A CellTox Green Cytotoxicity Assay to monitor cytotoxicity in HepG2 cells - 8 hour (AID 1224890). Note: nearly all actives have a fitted effect of over 45% in size. Note: potency is the fitted concentration of half-maximal effect. The gist of the method:
as §4

Assay [17] in a line: A CellTox Green Cytotoxicity Assay to monitor cytotoxicity in HEK293 cells - 32 hour (AID 1224881). Note: nearly all actives have a fitted effect of over 40% in size. Note: potency is the fitted concentration of half-maximal effect. The gist of the method: as §3
The nature of assay [18]: qHTS RealTime-Glo MT Cell Viability Assay in HepG2 cells - 16 hour (AID 1224885). Note: nearly all actives have a fitted effect of over 50% in size. Note: potency is the fitted concentration of half-maximal effect. In short, it runs like this:
as §5

A short description of assay [19]: qHTS RealTime-Glo MT Cell Viability Assay in HepG2 cells - 0 hour (AID 1224889). The gist of the method:
as §5

Assay [20] can be described thus: qHTS assay to identify small molecule antagonists of the estrogen receptor alpha (ER-alpha) signaling pathway using the BG1 cell line in the presence of 0.1 nM 17-beta-estradiol - cell viability counter screen (AID 1259241). Note: % is set by controls: 0 for no effect and ±100 for the full control effect; nearly all actives have a fitted effect of over 40% in size. The gist of the method:
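The cell line endogenously expresses full-length ER-alpha and carries four EREs driving luciferase. Cells are cultured 5 days hormone-free, treated 22 hr with compounds and 0.1 nM estradiol, then viability is read by fluorescence.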

On to `CCCCCCCCCCCCCCCCCC[N+](C)(C)Cc1ccccc1`, for which the Potency in assay [1] was 17.5 µM (active); in assay [2], 49.5 µM (active); in assay [3], 1.75 µM (active); in [4], 24.8 µM (active); in assay [5], 44.1 µM (active); in [6], 35 µM (active). For the same molecule, the Potency is 24.8 µM (active) in assay [7]; 19.7 µM (active) in assay [8]; 22.1 µM (active) in assay [11]; 19.7 µM (active) in assay [12]; 6.23 µM (active) in assay [13]; 24.8 µM (active) in assay [14]. The Potency in assay [15] is 22.1 µM (active); in [16], 55.5 µM (active). The Potency entry in [9] and in assay [10] was “inactive” in each case.

For the molecule `CCC(CN)=C(c1ccccc1)c1ccccc1`, the Potency result in assay [1], in assay [2], in assay [4], in assay [5], in [6] and in assay [7] was “inactive” in each case. In addition, the Potency result in assay [17], in [10], in [12], in [18], in assay [13] and in assay [14] was “inactive” each time. Besides, the Potency entry in assay [15], in assay [19], in assay [16] and in assay [20] was “inactive” in each case. The max response in assay [3] was -19.1%.

With `COC(=O)C1=C(C)NC(C)=C(C(=O)OCCc2ccc(N3CCN(C(c4ccccc4)c4ccccc4)CC3)cc2)C1c1cccc([N+](=O)[O-])c1` (stereo not given), the Potency result in assay [1], in [2], in [4], in [5], in assay [6] and in assay [7] was “inactive” in each case. For the same molecule, the Potency entry in assay [8], in assay [9], in assay [17], in assay [10], in assay [12] and in assay [18] was “inactive” in each case. For the same molecule, the Potency result in [13], in assay [14], in assay [15], in assay [19], in assay [16] and in [20] was “inactive” in each case. Besides, in [3], the max response is 0.767%.

For `OCCN1CCN(CC/C=C2/c3ccccc3Sc3ccc(C(F)(F)F)cc32)CC1`, the Potency in [1] was 19 µM (active); in assay [2], 23.9 µM (active); in assay [3], 19 µM (active); in assay [4], 26.8 µM (active); in [5] it was 23.9 µM (active); in [6], 15.1 µM (active). In addition, the Potency in assay [7] was 16.9 µM (active); in assay [8] it was 13.4 µM (active); in assay [11] it was 15.1 µM (active); in assay [12], 23.9 µM (active); in assay [18], 23.9 µM (active); in assay [13] it was 19 µM (active). For the same molecule, the Potency in assay [15] was 26.8 µM (active); in [16], 23.9 µM (active). Also, the Potency entry in assay [10] was “inactive”.

With `CCCCCCCCCCC=O`, the Potency entry in assay [1], in [2], in assay [4], in assay [5], in [6] and in [7] was “inactive” in each case. In addition, the Potency entry in assay [8], in assay [9], in assay [10], in assay [12], in assay [18] and in assay [13] was “inactive” throughout. For the same molecule, the Potency result in assay [14], in [15], in [19], in [16] and in assay [20] was “inactive” each time. Further, the max response in [3] is 2.14%.

With `C[C@@H](NCCCc1cccc(C(F)(F)F)c1)c1cccc2ccccc12`, the Potency in assay [1] was 23.9 µM (active); in assay [2], 23.9 µM (active); in [3], 23.9 µM (active); in assay [4] it was 23.9 µM (active); in assay [5] it was 19 µM (active); in assay [6], 16.9 µM (active). The Potency is 16.9 µM (active) in assay [7]; 15.1 µM (active) in [8]; 23.9 µM (active) in [17]; 15.1 µM (active) in [11]; 21.3 µM (active) in assay [18]; 23.9 µM (active) in assay [13]. For the same molecule, the figures for the Potency in assay [15] and in assay [16] were 23.9 µM (active) and 21.3 µM (active), respectively. Moreover, in assay [10], the Potency entry is “inactive”.
